# This is a sample that favours compounds with a hit; in the whole collection about 13% have one here.
# Marburg entry inh = qHTS for inhibitors of binding or entry into cells for Marburg Virus. 300,000 tested, 1.8% active. Marburg virus pseudotyped entry inhibition, cell reporter. AID 540276, 2011. Potency, µM (highest dose often 37.8 µM), usual class: inhibitors; calls by dose curve; tested in HEK293 cells
# HCV inhibitor = qHTS Assay for Inhibitors of Hepatitis C Virus (HCV) | Huh7.5.1 HCVcc-Cre infection, luciferase reporter, 44 h | Potency, µM (top dose mostly 41.8 µM), actives largely listed as inhibitors | 340,000 tested, 3.4% active | AID 651820, 2012; active = well fitted inhibition curve with a large enough effect; inconclusive = small, poorly fitted or top-dose-only effect, or another doubt; inactive = no such curve, though single readings can be large or run the other way
#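 Luciferase read-out (15 sec integration) after a 15 min room-temperature substrate step quantifies HCVcc-Cre infection. Cells, 1,000 per well, had compound added 4 h post-plating, then virus at ~0.5 moi, and were cultured 44 h.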
# Shiga toxin inh = A qHTS for Small Molecule Inhibitors of Shiga Toxin; Vero cells, Shiga toxin protein synthesis inhibition reporter; inhibition, % at 38.7 µM; 290,000 tested, 9.2% active; AID 2315, 2010; in the data active = inhibition mostly above about 28%, no sharp cut-off; inactive = mostly below about 43%
# FMDV inh = High Throughput Screening for Foot and Mouth Disease Virus Antivirals; 410,000 tested, 1.2% active; AID 1159524, 2015; FMDV antiviral cell-based qHTS; Potency, µM (doses to about 57.9 µM), hits mostly inhibitors; calls by dose curve; tested in HEK293T cells; note: read-out not given here; nearly all actives have a fitted effect of over 45% in size
# LASV entry inh = qHTS for Inhibitors of binding or entry into cells for Lassa Virus; Lassa virus pseudotype entry inhibition, cell reporter; 300,000 tested, 1.2% active; AID 540256, 2011; Potency, µM (titrated, usually from 37.9 µM), hits mostly inhibitors; calls by dose curve; tested in HEK293 cells; note: nearly all actives have a fitted effect of over 50% in size
# Cycloheximide cs = Cycloheximide Counterscreen for Small Molecule Inhibitors of Shiga Toxin; max response, %; 300,000 tested, 12% active; AID 2314, 2010; cell reporter, cycloheximide protein synthesis inhibition counterscreen; in the data active = max response mostly above about 13%, no sharp cut-off; inactive = mostly below about 14%; note: read at 38.3 µM for the half of the compounds with a filed dose
# A number is an active result; i = inactive; ? = inconclusive; nt = not tested or not shown.
SMILES,Marburg entry inh,HCV inhibitor,Shiga toxin inh,FMDV inh,LASV entry inh,Cycloheximide cs
COc1ccc(-c2csc(NC(=O)c3ccco3)n2)cc1,i,?,50,i,?,55
CCc1cc[n+](/C(C(=S)Nc2cccc(C)c2)=C(/[O-])c2ccc(C)c([N+](=O)[O-])c2)cc1,i,i,i,i,?,i
CC(C)(C)C(CCl)C(=O)NN=C(c1ccccc1)c1ccccc1 (configuration not stated),nt,i,nt,i,nt,nt
COc1cc(/C=N/N2CCOCC2)ccc1OCc1ccccc1,?,i,i,i,i,16.3
COc1ccccc1NC(=S)N1CCn2cccc2C1c1cccnc1 (configuration not stated),i,i,i,i,i,i
CC1=C(C(=O)Nc2ccccc2)C(c2ccco2)C(C#N)=C(SCC(=O)Nc2cccc(C)c2C)N1 (configuration not stated),?,?,i,nt,i,i
OCCNCCNCc1ccc(-c2ccccc2)cc1,nt,nt,i,nt,nt,i
O=C(N/N=C/c1cn(-c2ccccc2)nc1-c1cc2ccccc2o1)c1ccccc1Br,10µM,?,100,i,?,66
Cn1ncc([N+](=O)[O-])c1C(=O)Nc1ccc(C2CCCCC2)cc1,?,i,i,i,i,26
CCOC(=O)CC(=O)COc1nc2cc3c(nc2o1)CCCC3,i,i,91,i,i,27
COC(=O)c1ccc(C(=O)OC)c(NC(=O)c2ccc(-c3ccccc3)s2)c1,i,nt,nt,i,i,nt
O=C(O)CCN(CC(=O)c1ccc(Cl)cc1)S(=O)(=O)c1ccc([N+](=O)[O-])cc1,nt,i,nt,i,nt,nt
CC(C)N=c1scc(-c2ccco2)n1/N=C/c1ccc(O)c(O)c1,nt,?,i,i,nt,43
CCOc1ccc(/C=N/NC(=O)Cc2cccs2)cc1,?,i,91,i,?,44
C/C(=N\NC(=O)c1ccc(Br)cc1)c1ccccc1,?,i,113,i,?,55
C=CCOC(=O)C1=C[C@@H](c2ccc3c(c2)OCO3)C[C@@H](OCc2ccc(CO)cc2)O1,nt,?,81.7,i,nt,19.4
COc1cc(-c2cc(C(=O)NCc3ccco3)c3ccccc3n2)cc(OC)c1OC,?,?,i,i,i,23
C=CCNc1nc(Nc2ccc([N+](=O)[O-])cc2)nc(N2CCCC2)n1,?,?,i,?,i,26.4
COC(=O)c1ccc(C(=O)NN)cc1,?,i,i,i,i,i
CSCC[C@H](NC(=O)[C@@H]1Cc2ccccc2CN1)C(=O)NC(C)c1ccccc1 (some centres not stated),nt,i,i,i,nt,i
COc1ccccc1/C=C/C=N/NC(=O)Cc1cccs1,?,?,73,i,0.12µM,42
O=C(NC(=S)Nc1ccccn1)c1ccc(-c2ccccc2)cc1,?,?,126.6,i,i,63.2
NC(=O)Cn1cc(/C=N\NS(=O)(=O)c2ccc(F)cc2)c2ccccc21,i,i,i,i,?,i
CCCCC(=O)Nc1ccc(NCc2ccc(C)s2)cc1,nt,i,i,i,nt,i
O=C(C[C@H]1C[C@H](C(=O)N2CCOCC2)[C@@]2(CCC3CCCC3)c3[nH]c4cc(-c5ccco5)ccc4c3CCN2C1=O)NCC12CC3CC(CC(C3)C1)C2,nt,i,nt,i,nt,nt
SMILES,Marburg entry inh,HCV inhibitor,Shiga toxin inh,FMDV inh,LASV entry inh,Cycloheximide cs
COc1ccc(Nc2nc(NCc3ccco3)nc(N/N=C/c3ccccc3)n2)cc1,i,i,i,i,i,i
Cn1cnnc1Sc1ccc(CN2CCOc3ccc(C4=CCCCC4)cc3C2)o1,nt,nt,nt,i,nt,nt
Cc1ccc(CS(=O)(=O)c2ncc(Cl)c(C(=O)Nc3nc4ccc(F)cc4s3)n2)cc1,i,nt,nt,?,?,nt
Cc1ccc2nc(-c3ccc(SCC(=O)O)nc3)[nH]c2c1,?,i,i,i,?,i
Cc1cc(C(=O)Nc2ccccc2)oc(=O)c1,i,i,45,i,?,48
Cc1ccc(C(=O)NCCCc2ccccc2)c(C)c1,?,i,60,i,?,42
Cc1ccc(-c2cn3c(n2)sc2cc(C(=O)NC4CCCc5ccccc54)ccc23)cc1 (configuration not stated),nt,nt,nt,i,i,nt
CC1(CC(=O)N/N=C/c2ccc(OCc3ccc(Cl)cc3Cl)cc2)OCCCO1,?,i,i,i,?,i
CCC(C)c1ccc(NC(=S)Nc2ccc(OC)c(OC)c2)cc1 (configuration not stated),i,i,i,i,i,i
CSc1ccc(/C=N/NC(=O)c2ccccc2Cl)cc1,?,?,91.3,i,8.91µM,31.8
Cc1ccc(NC(=O)CCS(=O)(=O)c2ccc3nc(C)sc3c2)cc1,nt,i,i,i,i,i
CCOC(=O)c1sc(NC(=O)c2ccc(C)o2)nc1C,i,?,43,i,?,28
Cc1cc2cc(CNC(=O)Nc3ccccc3)ccc2n1C,i,i,47.7,i,?,18.4
Cn1c(O)c(N=Nc2ccccc2)c2ccccc21,i,i,i,i,?,i
COc1ccc2c(c1)CCc1c(C(=O)Nc3c(C)nn(Cc4c(Cl)cccc4Cl)c3C)noc1-2,i,nt,nt,i,i,nt
O=C(CC1SC(=Nc2cccc3ccccc23)N(Cc2ccccn2)C1=O)Nc1ccccc1Br (configuration not stated),?,i,i,i,?,i
Cn1c(O)c(C=NC2CCCCCC2)c(=O)[nH]c1=S,nt,i,i,i,nt,i
COc1cc(-c2nc3ccc4ccccc4c3c3c2CCC3)cc(OC)c1OC,i,5.6µM,i,?,i,i
Cc1cccc(NC(=O)Cn2c(/C=C/c3ccccc3)nc3ccccc32)c1,i,i,111,i,i,28
CN(C)CCCNc1nc(N)c([N+](=O)[O-])c(NCCO)n1,i,i,i,i,i,i
COc1ccccc1C(=O)Nc1ccc2c(c1)OCCO2,?,i,85,i,?,41
O=C(CSc1cn(CCNC(=O)c2cccs2)c2ccccc12)NCc1ccccc1,i,11.2µM,i,i,nt,11.1
COc1ccc(CN(C(=O)CSc2nnc(-c3c[nH]c4ccccc34)o2)c2ccc(F)cc2)cc1OC,?,5µM,51,?,7.1µM,41
CSCC[C@H](NC(=O)[C@@H]1Cc2ccccc2CN1)C(=O)Nc1ccc2c(c1)OCO2,i,i,i,i,?,48
CCOC(=O)c1sc(=NC(=O)c2ccc(C)cc2)n(C)c1C,?,i,71,i,i,52
COc1ccccc1-c1nnc(N)s1,i,i,i,i,i,i
CCS(=O)(=O)N1Cc2ccccc2CC1C(=O)Nc1ccc(OC)cc1 (configuration not stated),nt,i,i,i,nt,35.2

# From PubChem BioAssay
